# Measured values published in PubChem BioAssay (EPA / NIEHS).
# “And” between values parts separate entries of the source, which are not always exact repeats. Equal entries are not always repeated. Where a structure was tested more than once in an assay, its records may differ in their call. The source made the active and inactive calls. How the source made its calls: active means hit-call score of the fitted dose curve at least 0.9, where 1 is the maximum; inactive means score below 0.9.
# Experiments:
# [1] = read-out: Thrombomodulin, THBD (gene 7056); test: BSK_CASM3C_Thrombomodulin: BioMAP Diversity Plus: CASM3C Assay for Thrombomodulin Biomarker Activity (AID 2283051); conditions: primary human coronary artery smooth muscle cells; actives raise or lower the signal;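 further: thrombomodulin protein level measured by ELISA 24 h after dosing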
# [2] = read-out: Tissue Factor, F3 (gene 2152); test: BSK_CASM3C_TissueFactor: BioMAP Diversity Plus: CASM3C Assay for Tissue Factor Biomarker Activity (AID 2283052); conditions: primary human coronary artery smooth muscle cells; actives raise or lower the signal;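 further: cell surface tissue factor protein level read by ELISA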
# [3] = read-out: Urokinase-type plasminogen activator receptor (uPAR), PLAUR (gene 5329); test: BSK_CASM3C_uPAR: BioMAP Diversity Plus: CASM3C Assay for Urokinase-type plasminogen activator receptor (uPAR) Biomarker Activity (AID 2283054); conditions: primary human coronary artery smooth muscle cells; actives raise or lower the signal;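 further: cell-surface uPAR protein level quantified by ELISA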
# [4] = read-out: Vascular cell adhesion molecule 1 (VCAM1), VCAM1 (gene 7412); test: BSK_CASM3C_VCAM1: BioMAP Diversity Plus: CASM3C Assay for Vascular cell adhesion molecule 1 (VCAM1) Biomarker Activity (AID 2283055); conditions: primary human coronary artery smooth muscle cells; actives raise or lower the signal;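 further: VCAM-1 protein level quantified by ELISA on the cells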
# [5] = read-out: Collagen III, COL3A1 (gene 1281); test: BSK_hDFCGF_CollagenIII: BioMAP Diversity Plus: hDFCGF Assay for Collagen III Biomarker Activity (AID 2283056); conditions: primary human foreskin fibroblasts; actives raise or lower the signal
# In short: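 ELISA readout of Collagen III in human dermal (foreskin) fibroblasts, taken 24 h post-treatment. Gain or loss relative to DMSO vehicle fitted in both directions.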
# [6] = read-out: Epidermal growth factor receptor (EGFR), EGFR (gene 1956); test: BSK_hDFCGF_EGFR: BioMAP Diversity Plus: hDFCGF Assay for Epidermal growth factor receptor (EGFR) Biomarker Activity (AID 2283057); conditions: primary human foreskin fibroblasts; actives raise or lower the signal
# In short: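 Primary human foreskin fibroblasts were exposed to compound for 24 h, after which cell-surface EGFR was quantified by ELISA. Activity was fitted bidirectionally against the DMSO negative control as baseline.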
# [7] = read-out: Interleukin-8 (IL8), CXCL8 (gene 3576); test: BSK_hDFCGF_IL8: BioMAP Diversity Plus: hDFCGF Assay for Interleukin-8 (IL8) Biomarker Activity (AID 2283058); conditions: primary human foreskin fibroblasts; actives raise or lower the signal
# In short: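 IL-8 levels read by ELISA at 24 hours after dosing human skin fibroblast cultures. Parallel SRB staining assessed overt cytotoxicity, and gain or loss of signal was fitted against DMSO control.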
# [8] = BSK_hDFCGF_Proliferation: Cell Proliferation Assessment in the BioMAP Diversity Plus: hDFCGF Assay (AID 2283059); conditions: primary human foreskin fibroblasts;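 further: curves fitted for both rise and fall of signal versus DMSO baseline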
# In short: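 Total protein read at 560 nm after 0.1% SRB staining of TCA-fixed human skin fibroblasts, […]. Activity is fitted in both directions relative to DMSO as baseline.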
# [9] = read-out: Macrophage colony-stimulating factor (MCSF), CSF1 (gene 1435); test: BSK_hDFCGF_MCSF: BioMAP Diversity Plus: hDFCGF Assay for Macrophage colony-stimulating factor (MCSF) Biomarker Activity (AID 2283060); conditions: primary human foreskin fibroblasts; actives raise or lower the signal
# In short: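 M-CSF levels read by ELISA at 24 h post-dosing in human skin fibroblasts. Parallel cultures stained with SRB assessed cytotoxicity at the same time point; response fitted in both directions against the DMSO baseline.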
# [10] = read-out: Interferon-gamma inducible Protein 10 (IP10), CXCL10 (gene 3627); test: BSK_hDFCGF_IP10: BioMAP Diversity Plus: hDFCGF Assay for Interferon-gamma inducible Protein 10 (IP10) Biomarker Activity (AID 2283053); conditions: primary human foreskin fibroblasts; actives raise or lower the signal
# In short: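 Human foreskin fibroblast primary cells (hDFCGF system) were dosed with chemical and assayed at 24 h; IP-10 measured by ELISA. Activity fitted bidirectionally relative to DMSO negative control as baseline.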
Structure (SMILES),outcome [1],outcome [2],outcome [3],outcome [4],AC50 [5],outcome [6],outcome [7],outcome [8],AC50 [9],outcome [5],outcome [9],AC50 [1],AC50 [3],AC50 [4],AC50 [7],AC50 [8],AC50 [10],AC50 [6],outcome [10],AC50 [2]
COP(=S)(OC)Oc1ccc([N+](=O)[O-])cc1,inactive,inactive,inactive,inactive,16.6 µM (active),inactive,inactive,inactive,11.1 µM (active),–,–,–,–,–,–,–,–,–,–,–
COP(=S)(OC)Oc1ccc(SC)c(C)c1,inactive,inactive,inactive,inactive,–,inactive,inactive,inactive,–,inactive,inactive,–,–,–,–,–,–,–,–,–
O=S1OCC2C(CO1)C1(Cl)C(Cl)=C(Cl)C2(Cl)C1(Cl)Cl (stereo unspecified),–,inactive,–,–,22.5 µM (active),inactive,–,–,24.2 µM (active),–,–,14.3 µM (active),36.6 µM (active),25.8 µM (active),33.8 µM (active),23.2 µM (active),–,–,–,–
O=C1c2ccccc2C(=O)N1SC(Cl)(Cl)Cl,–,inactive,–,–,–,inactive,inactive,–,26 µM (active),inactive,–,4.99 µM (active),33.8 µM (active),–,–,29.7 µM (active),20 µM (active),–,–,–
O=S(=O)(O)C(F)(F)C(F)(F)C(F)(F)C(F)(F)C(F)(F)C(F)(F)C(F)(F)C(F)(F)F,inactive,inactive,inactive,inactive,35.1 µM (active) and 30.8 µM (active),inactive,inactive,inactive,48.1 µM (active) and 48.4 µM (active),inactive,inactive,–,–,13 µM (active) and 30 µM (active),–,–,–,3.97 µM (active),–,–
CNC(=O)/C=C(\C)OP(=O)(OC)OC,inactive,inactive,inactive,inactive,–,inactive,inactive,inactive,–,inactive,inactive,–,–,–,–,–,–,–,–,–
CCOc1nc(NC)nc(NC(=O)NS(=O)(=O)c2ccccc2C(=O)OC)n1,inactive,inactive,inactive,inactive,–,inactive,inactive,inactive,–,inactive,inactive,–,–,–,–,–,26.5 µM (active),–,–,–
CCS(=O)(=O)c1cccnc1S(=O)(=O)NC(=O)Nc1nc(OC)cc(OC)n1,inactive,inactive,inactive,inactive,–,inactive,inactive,inactive,–,inactive,inactive,–,–,–,–,–,–,–,inactive,–
Cc1cc(C)nc(NC(=O)NS(=O)(=O)c2ccccc2C(=O)OC2COC2)n1,inactive,inactive,inactive,inactive,–,inactive,inactive,inactive,–,inactive,inactive,–,–,–,–,–,–,–,–,–
O=[N+]([O-])c1c(Cl)c(Cl)c(Cl)c(Cl)c1Cl,–,inactive,inactive,inactive,14.9 µM (active),inactive,inactive,–,18 µM (active),–,–,24.8 µM (active),–,–,–,19.7 µM (active),38 µM (active),–,–,–
Cc1[nH]c(=O)n(C(C)(C)C)c(=O)c1Cl,inactive,inactive,inactive,inactive,–,inactive,inactive,inactive,–,inactive,inactive,–,–,–,–,–,–,–,–,–
O=C(O)COc1ccc(Cl)cc1Cl,inactive,inactive,inactive,inactive,–,inactive,inactive,inactive,–,inactive,inactive,–,–,–,–,–,–,–,inactive,–
CCCN(CCC)c1c([N+](=O)[O-])cc(C(F)(F)F)cc1[N+](=O)[O-],inactive,inactive,inactive,inactive,–,inactive,inactive,–,28.6 µM (active),inactive,–,–,–,–,–,29.6 µM (active),15.2 µM (active),–,–,–
CNC(=O)Oc1ccccc1OC(C)C,inactive,inactive,inactive,inactive,–,inactive,inactive,inactive,–,inactive,inactive,–,–,–,–,–,–,–,inactive,–
O=C(O)C(F)(F)C(F)(F)C(F)(F)C(F)(F)C(F)(F)C(F)(F)C(F)(F)F,inactive,inactive,inactive,inactive,–,inactive,inactive,inactive,–,inactive,inactive,–,–,–,–,8.07 µM (active),–,22.4 µM (active),inactive,–
OCCOc1ccccc1,inactive,inactive,inactive,inactive,–,inactive,inactive,inactive,–,inactive,inactive,–,–,–,–,–,–,–,–,–
CC[C@H](C)[C@H]1O[C@]2(C=C[C@@H]1C)C[C@@H]1C[C@@H](C/C=C(\C)[C@@H](O[C@H]3C[C@H](OC)[C@@H](O[C@H]4C[C@H](OC)[C@@H](O)[C@H](C)O4)[C@H](C)O3)[C@@H](C)/C=C/C=C3\CO[C@@H]4[C@H](O)C(C)=C[C@@H](C(=O)O1)[C@]34O)O2 (tested in a mixture with another compound),inactive,inactive,–,–,6.63 µM (active),–,–,–,8.11 µM (active),–,–,–,12.2 µM (active),15 µM (active),9.73 µM (active),5.3 µM (active),10.7 µM (active),5.21 µM (active),–,–
CCCN(CCOc1c(Cl)cc(Cl)cc1Cl)C(=O)n1ccnc1,–,inactive,inactive,inactive,31.1 µM (active),inactive,inactive,–,23.8 µM (active),–,–,3.97 µM (active),–,–,–,21 µM (active),–,–,–,–
COC(=O)c1ccccc1CS(=O)(=O)NC(=O)Nc1nc(OC)cc(OC)n1,inactive,inactive,inactive,inactive,–,inactive,inactive,inactive,–,inactive,inactive,–,–,–,–,–,–,–,inactive,–
ClC1C(Cl)C(Cl)C(Cl)C(Cl)C1Cl (stereo unspecified),inactive,inactive,inactive,inactive,20 µM (active),inactive,inactive,inactive,–,inactive,inactive,–,29 µM (active),32.2 µM (active) and 32.4 µM (active),–,28.1 µM (active) and 24.6 µM (active),–,–,–,–
C#CCN1C(=O)COc2cc(F)c(N3C(=O)C4=C(CCCC4)C3=O)cc21,inactive,inactive,inactive,inactive,–,inactive,inactive,inactive,–,inactive,inactive,–,–,–,–,–,–,–,inactive,–
Oc1cc(Cl)ccc1Oc1ccc(Cl)cc1Cl,inactive,inactive,–,–,7.46 µM (active) [middle of 4 runs],inactive,–,–,10.7 µM (active) [middle of 4 runs],–,–,4.67 µM (active),32 µM (active) [middle of 4 runs],35.4 µM (active) [middle of 4 runs],30 µM (active) [middle of 4 runs],4.61 µM (active) [middle of 4 runs],–,5.45 µM (active) and 5.46 µM (active),–,28.3 µM (active) and 27.8 µM (active) and 22.2 µM (active)
CCc1ccc(C(=O)NN(C(=O)c2cc(C)cc(C)c2)C(C)(C)C)cc1,inactive,inactive,inactive,inactive,–,inactive,inactive,inactive,–,inactive,inactive,–,–,–,–,–,–,–,inactive,–
CC1(c2ccc(Oc3ccccc3)cc2)OC(=O)N(Nc2ccccc2)C1=O (stereo unspecified),inactive,inactive,–,–,–,inactive,inactive,inactive,–,inactive,inactive,–,5.52 µM (active),18 µM (active),–,–,–,–,inactive,–
CCOC1Oc2ccc(OS(C)(=O)=O)cc2C1(C)C (stereo unspecified),inactive,inactive,inactive,inactive,–,inactive,inactive,inactive,–,inactive,inactive,–,–,–,–,–,–,–,inactive,–
